From PubChem BioAssay (NCI)
About 83,000 compounds went through this panel and 20% of them were active in at least one assay; those are over-represented in the sample as a whole.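 Note: values are percent growth. 100 is the growth of untreated cells, values between 100 and 0 indicate rising inhibition; between -100 and 0 indicates cell death.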 Active and inactive are the calls of the source. The calls were made as follows: active = growth percent below 10; inactive = the rest.

What was measured:
Experiment in all cases: NCI-60 one-dose screen, 48 h (100 = growth as untreated, 0 = no growth, -100 = all killed)
Settings in all cases: 10 µM unless noted
NCI-H23 lung = tested on: NCI-H23 lung
NCI-H226 lung = tested on: NCI-H226 lung
NCI-H322M lung = tested on: NCI-H322M lung
HOP-62 NSCLC = tested on: HOP-62 NSCLC
NCI-H460 lung = tested on: NCI-H460 lung
HOP-92 NSCLC = tested on: HOP-92 NSCLC
NCI-H522 lung = tested on: NCI-H522 lung
A549/ATCC NSCLC = tested on: A549/ATCC NSCLC
786-0 renal = tested on: 786-0 renal
COLO 205 colon = tested on: COLO 205 colon

Measured: growth

Cc1ccc(-c2nc3ccc(Cl)cn3c2NC2CCCCC2)o1
inactive: NCI-H23 lung 81.3% | NCI-H226 lung 84.5% | NCI-H322M lung 93.1% | HOP-62 NSCLC 87% | NCI-H460 lung 97.6% | HOP-92 NSCLC 73.1% | NCI-H522 lung 57.3% | A549/ATCC NSCLC 79.5% | 786-0 renal 87.8% | COLO 205 colon 79.6%

N#Cc1ccc(-n2nnc3ccccc32)cc1C#N
inactive: NCI-H23 lung 94% | NCI-H226 lung 96.7% | NCI-H322M lung 111% | HOP-62 NSCLC 94.6% | NCI-H460 lung 107% | HOP-92 NSCLC 103% | NCI-H522 lung 88.1% | A549/ATCC NSCLC 87.2% | 786-0 renal 99.5% | COLO 205 colon 104%

O=c1nc2c(-c3nc4ccccc4s3)n[nH]n2c2sc3c(c12)CCCC3
inactive: NCI-H23 lung 98.2% | NCI-H226 lung 90.1% | NCI-H322M lung 107% | HOP-62 NSCLC 90.5% | NCI-H460 lung 102% | HOP-92 NSCLC 90.7% | NCI-H522 lung 99.9% | A549/ATCC NSCLC 96.1% | 786-0 renal 102% | COLO 205 colon 106%

O=C(N/N=C/c1ccc(Cl)cc1)c1cc(-c2cc3ccccc3o2)nn1-c1ccccc1
inactive: NCI-H23 lung 92% | NCI-H226 lung 91.3% | NCI-H322M lung 96.7% | HOP-62 NSCLC 97.3% | NCI-H460 lung 106% | NCI-H522 lung 77.9% | A549/ATCC NSCLC 97.9% | 786-0 renal 95.1% | COLO 205 colon 96.1%
active: HOP-92 NSCLC -16.5%

COC(=O)c1[nH]cnc1/N=N/N(C)CCO
inactive: NCI-H23 lung 96.3% | NCI-H226 lung 101% | NCI-H322M lung 108% | HOP-62 NSCLC 97.4% | NCI-H460 lung 105% | HOP-92 NSCLC 128% | NCI-H522 lung 92% | A549/ATCC NSCLC 109% | 786-0 renal 93.5% | COLO 205 colon 120%

Cn1c(Nc2ccc(C(F)(F)F)cc2)nc2cc(Oc3ccnc(-c4ncc(C(F)(F)F)[nH]4)c3)ccc21
inactive: NCI-H23 lung 48.8% | NCI-H226 lung 64.5% | NCI-H322M lung 30.8% | HOP-62 NSCLC 60% | NCI-H460 lung 59.2% | HOP-92 NSCLC 67% | NCI-H522 lung 40.5% | A549/ATCC NSCLC 40.1% | 786-0 renal 89.4% | COLO 205 colon 22.9%

Cc1cccc(C)c1N1C(c2ccccc2)=NNC12C=CC(=O)c1c(O)cccc12 (stereo not given)
inactive: NCI-H23 lung 30.6% | NCI-H226 lung 94.6% | NCI-H322M lung 99.3% | HOP-62 NSCLC 39.4% | NCI-H460 lung 98.2% | HOP-92 NSCLC 115% | NCI-H522 lung 54.6% | A549/ATCC NSCLC 62.4% | 786-0 renal 105% | COLO 205 colon 97.7%

COC(=O)[C@@H](NC(=O)[C@@H](OC)[C@@H]1Cc2cc3cc(OC4CC(OC5CC(O)C(O)C(C)O5)C(O)C(C)O4)c(C)c(O)c3c(O)c2C(=O)[C@H]1OC1CC(OC2CC(OC3CC(C)(O)C(O)C(C)O3)C(O)C(C)O2)C(O)C(C)O1)C(C)C (stereo not given in full)
inactive: NCI-H322M lung 24.8% | COLO 205 colon 13.8%
active: NCI-H23 lung -6.89% | NCI-H226 lung -23.4% | HOP-62 NSCLC 6.44% | NCI-H460 lung -6.19% | HOP-92 NSCLC -18.9% | NCI-H522 lung -20% | A549/ATCC NSCLC 7.37% | 786-0 renal -21.2%

CC(C)(C)CC(C)(C)Nc1c(-c2c(O)c3ccccc3oc2=O)nc2c(Cl)cc(C(F)(F)F)cn12
inactive: NCI-H23 lung 103% | NCI-H226 lung 97.5% | NCI-H322M lung 94% | HOP-62 NSCLC 92.5% | NCI-H460 lung 107% | HOP-92 NSCLC 87.7% | NCI-H522 lung 81.4% | A549/ATCC NSCLC 85.5% | 786-0 renal 97% | COLO 205 colon 112%

Clc1ccc2c(NCCNc3nc(N4CCCC4)nc4ccccc34)ccnc2c1
inactive: NCI-H23 lung 11.4%
active: NCI-H226 lung -31.2% | NCI-H322M lung -7.37% | HOP-62 NSCLC -47.2% | NCI-H460 lung -23.6% | HOP-92 NSCLC -1.92% | NCI-H522 lung -48% | A549/ATCC NSCLC -4.72% | 786-0 renal -77.4% | COLO 205 colon -81.4%

N#CCNC(=O)c1ccc(-c2ccnc(Nc3ccc(N4CCOCC4)cc3)n2)cc1
inactive: NCI-H23 lung 29.6% | NCI-H322M lung 39.2% | HOP-92 NSCLC 46.9% | A549/ATCC NSCLC 13.4%
active: NCI-H226 lung -3.52% | HOP-62 NSCLC 4.27% | NCI-H460 lung 6.81% | NCI-H522 lung 4.57% | 786-0 renal 4.83% | COLO 205 colon 2.5%

CCN1CCN(Cc2ccc(Cc3ncc(F)c(-c4cc(F)c5nc(C)n(C(C)C)c5c4)n3)nc2)CC1
active: NCI-H460 lung -56.1%
inactive: NCI-H23 lung 44.3% | NCI-H226 lung 34.3% | NCI-H322M lung 29.3% | HOP-62 NSCLC 44.4% | HOP-92 NSCLC 50% | NCI-H522 lung 69% | A549/ATCC NSCLC 28.5% | 786-0 renal 46.4% | COLO 205 colon 16%
